These results are taken from publication PMC4552634, “A New Set of Chemical Starting Points with Plasmodium falciparum Transmission-Blocking Potential for Antimalarial Drug Discovery” (PLoS ONE, 2015).

Hit rate of the full screen: of about 13,000 compounds, about 3,200 (25%) showed an effect of 50% or more. The list shows a part of the results.

The assay concerns P. falciparum stage V gametocytes. Further details: BacTiter-Glo ATP luminescence viability of purified stage V gametocytes in 384-well plates, per cent inhibition versus DMSO. Conditions: 48 h, 5 µM; inhibitor.
`COc1ccccc1N=C1SC(=Cc2cn(CC(=O)N3CCCc4ccccc43)c3ccccc23)C(=O)N1C1CCCCC1` [TCMDC-124809]: the % Inhibition (in general, the drop in the measured response relative to a control, in per cent) is on record as 13.24%.
As to `COc1ccc2ncc(F)c([C@H](O)CN3CCC(NCc4ccc5c(c4)NC(=O)CS5)CC3)c2c1` [TCMDC-135827], the “% Inhibition” value is listed as 14.82%.
Turning to `CC1CCCCN1Cc1cccc(-c2c[nH]c3nc(NC4CCCC4)ncc23)c1` (stereo not shown) [TCMDC-133776], the “% Inhibition” value was -28.36%.
For `Nc1c2ccccc2nc2ccc(-c3ccccc3)cc12` [TCMDC-132030], the “% Inhibition” value is reported as 118.4%.
The result for `Cc1nnsc1C(=O)Nc1cccc(-c2csc(-c3nc4ccccc4[nH]3)c2)c1` [TCMDC-132394] reads 19.6%; that for `CNC(=O)Cc1ccc(C(=O)Nc2cccc(-c3cccc(-c4nc5c(C)cccc5[nH]4)c3)c2)cc1` [TCMDC-137075], -29.46%; that for `O=C(/C=C/c1ccc(Cl)c(Cl)c1)NCCCCCN1CCN(C(=O)Nc2ccc(Cl)c(C(F)(F)F)c2)CC1` [TCMDC-135735], -27.61%.
The result for `CN1CCCC(COc2cc3c(cc2Br)CCN3C(=O)Nc2ccc(-c3ccncc3)c(Cl)c2)C1` (stereo not shown) [TCMDC-139230] reads 96.61%.
The result for `CC(C)c1cc2c(cc1O)C(Cc1ccccc1Cl)N(C)CC2` (stereo not shown) [TCMDC-137322] reads -86.96%; that for `CCOc1ccc2nc(C)cc(NN=Cc3ccccc3[N+](=O)[O-])c2c1` [TCMDC-142048], 91.47%; that for `O=C(Nc1ccc(Cl)cc1F)NC1CCN(CCCCCNC(=O)C2CC2c2ccc(Cl)c(Cl)c2)CC1` (stereo not drawn) [TCMDC-136258], 66.19%.
With `NC1=NC2(CCCCC2)N(OCCCCCCCCNc2nc(N)nc(N)n2)C(N)=N1` [TCMDC-140517], the “% Inhibition” value is 6.685%.
Turning to `O=C(NC1CCCCC1)N(Cc1cccc(-c2ccc(CNC3CCCC3)cc2)c1)C1CCN(Cc2ccccc2)CC1` [TCMDC-140631], the “% Inhibition” value was determined as 106.7%.
On to `COc1ccc(C2=C(Nc3ccc4oc5ccccc5c4c3)c3ccccc3C2=O)cc1` [TCMDC-125672], for which the “% Inhibition” value was 2.294%.
On to `CCN(CC)CCn1c(=N)n(CC(O)c2ccc(Cl)c(Cl)c2)c2ccccc21` (stereo not drawn) [TCMDC-124062], for which the “% Inhibition” value is 86.67%.
As to `COc1ccc(O)c(C(=O)c2cc(C(=O)NC3CCCCC3)c(=O)n(C3CCCCC3)c2)c1` [TCMDC-124510], the “% Inhibition” value is reported as 4.971%.
The value for `COC(=O)c1cccc(CNCc2cccc(-c3csc(-c4nc5ccccc5[nH]4)c3)c2)c1` [TCMDC-132943] was -44.21%; that for `COc1cc2c(Nc3cccc(NC(=O)c4ccccc4)c3)ncnc2cc1OCCCN1CCOCC1` [TCMDC-135174] was 18.79%.
As to `COc1ccc(OCCON)cc1` [TCMDC-123473], the “% Inhibition” value was 14.77%.
For the compound `COc1ccc(Br)cc1/C=C/C(=O)Nc1ccc(C2CCCN(C)C2)cc1` (stereo not shown) [TCMDC-133712], the “% Inhibition” value is given as 9.818%.
The value for `O=C(Nc1cncc(NC(=O)c2ccc(Cl)c(Cl)c2)c1)c1ccc(Cl)c(Cl)c1` [TCMDC-134576] was -22.28%.
As for `Oc1ccc(CCNc2nc(NCc3ccccc3-c3ccc(C(F)(F)F)cc3)nc(N3CCNCC3)n2)cc1` [TCMDC-138323], the “% Inhibition” value is listed as -0.8501%.
`COC(=O)c1ccc(CC(C)NCC(O)c2ccc(C(O)CNC(C)Cc3ccc(C(=O)OC)cc3)cc2)cc1` (stereo not drawn) [TCMDC-131545]: the “% Inhibition” value amounted to 100.9%.
On to `Cn1nc2ccc3ccccc3c2nc1=N` [TCMDC-131260], for which the “% Inhibition” value came to 93.18%.
With `O=C(Nc1cc(Cl)c(Cl)cc1NC(=O)c1cccc(-c2ccccc2)c1O)c1cccc(-c2ccccc2)c1O` [TCMDC-139548], the “% Inhibition” value was determined as 45.99%.
Consider `Nc1nc2c(ncn2COC2COP(=O)(O)OC2)c(=O)[nH]1` (stereo not shown) [TCMDC-138021], for which the “% Inhibition” value is listed as 10.06%.
In the case of `CC(=O)c1cccc(NC(=O)NC2CCN(c3ccnc(Nc4ccc(F)cc4)n3)C2)c1` (stereo not shown) [TCMDC-133594], the “% Inhibition” value is reported as -13.54%.
As to `Cc1ccc(CNC(=O)[C@H](CC(C)C)Nc2cc(C)nc(NCc3ccccc3C)n2)cc1` [TCMDC-134910], the “% Inhibition” value was -39.78%.
The value for `Cc1cc(Nc2ccc(O)cc2)nc2cccc(O)c12` [TCMDC-124414] was -26.97%; that for `O=C(/C=C/c1ccc(Cl)c(Cl)c1)NCCCCCCN1CCCN(C(=O)Nc2ccc(Cl)c(C(F)(F)F)c2)CC1` [TCMDC-135935] was 84.32%.
`Cc1cc(Nc2ccccc2)nc(Nc2ccccc2C)n1` [TCMDC-123883]: the “% Inhibition” value is recorded as 4.396%.
For `CC1CCC(C[C@@H](C(=O)N[C@H](C(=O)Nc2nccs2)[C@@H](C)O)[C@H](CCC(F)(F)F)N(O)C=O)CC1` (stereo partly shown) [TCMDC-138352], the “% Inhibition” value is reported as 2.054%.
Consider `Cc1cc(NC(=O)c2cc(S(=O)(=O)N3CCCCC3)ccc2C)no1` [TCMDC-124530], for which the “% Inhibition” value turned out to be 23.56%.
With `COc1ccc(NC(=O)[C@H](CC(C)C)Nc2cc(C)nc(NCCOc3ccccc3)n2)cc1` [TCMDC-134760], the “% Inhibition” value was 36.25%.
Regarding `CCCNCc1ccc(-c2ccc(CN(Cc3cnc(C)cn3)C(=O)c3nn(-c4ccccc4)nc3C)cc2)nc1` [TCMDC-141548], the “% Inhibition” value is listed as 27.98%.
With `Cc1nc(-c2cccc3c(NC(=O)N4CCc5cc6nccc(N7CCN(C)CC7)c6cc54)cccc23)no1` [TCMDC-139370], the “% Inhibition” value was -51.93%.
`OC(CNc1ccnc(Nc2cccc(Cl)c2)n1)c1ccccc1C(F)(F)F` (stereo not shown) [TCMDC-136578]: the “% Inhibition” value amounted to -37.8%.
Take `CNC(=O)COC(=O)c1c2c(nc3ccccc13)C(=Cc1ccc3c(c1)OCO3)CCC2` [TCMDC-123900]: the “% Inhibition” value stood at 4.246%.
In the case of `COc1c(C2=CCN(CCCCNC(=O)c3ccc(-c4ccc(C#N)cc4)cc3)CC2)c(C)cc2c1C(C)(C)CCC2(C)C` [TCMDC-135480], the “% Inhibition” value came out at 3.716%.
Take `CC(=O)Nc1cccc(C(=O)Nc2cccc(-c3ccc(-c4nc5ccc(F)cc5[nH]4)cc3)c2)c1` [TCMDC-132139]: the “% Inhibition” value is on record as -25.67%.
Consider `Cc1ccc(-c2ccc(Cl)cc2Oc2cnc(N)nc2N)o1` [TCMDC-132599], for which the “% Inhibition” value is 4.58%.
`COc1cc(C(F)(F)F)c2cc(CNCCCNc3nc4ccccc4[nH]3)[nH]c2c1` [TCMDC-140014]: the “% Inhibition” value was 33.56%.
The value for `O=C(Nc1ccc(OC2CCN(Cc3ccc(F)cc3)C2)c(Cl)c1)c1cccs1` (stereo not shown) [TCMDC-133757] was 50.68%; that for `Cc1cc(OCC2CCN(c3ncc(C(=O)NC4CC4)cc3Cl)CC2)ccc1F` [TCMDC-134032] was 14.47%.
The value for `Cc1c(N)ccc2[nH]c(-c3ccc(N)cc3)nc12` [TCMDC-124242] was 91.56%; that for `c1cncc(-c2cccc(CNc3nccc(Nc4ccc(OCCN5CCOCC5)cc4)n3)c2)c1` [TCMDC-134667] was 2.743%.
The result for `CCOC(=O)c1c(C)n(-c2ccccc2)c2ccc(OC(=O)c3ccc(S(=O)(=O)N(CC)CC)cc3)cc12` [TCMDC-125723] reads 7.356%; that for `O=C(Nc1ccc(F)c(C(F)(F)F)c1)N[C@H]1CCN(CCCCCNC(=O)C2CC2c2ccc(Cl)c(Cl)c2)C1` (stereo partly shown) [TCMDC-136270], 88.79%; that for `Fc1ccc2nc(-c3cccc(-c4ccc(CNCCc5ccncc5)cc4)c3)[nH]c2c1` [TCMDC-132854], 81.48%.
In the case of `CC(=O)NC(c1cccs1)c1cc(Cl)c2cccnc2c1O` (stereo not drawn) [TCMDC-125548], the “% Inhibition” value came out at 90.83%.
For the compound `CC[C@@]1(O)C(=O)OCc2c1cc1n(c2=O)Cc2c-1nc1cc3c(cc1c2CN1CCOCC1)OCO3` [TCMDC-131876], the “% Inhibition” value is on record as 7.387%.
Take `CN1CCCc2ccc(NC(=O)Nc3ccc(-c4ccccc4)cc3)cc2C1` [TCMDC-133730]: the “% Inhibition” value is on record as -3.95%.
With `O=C(Nc1ccc(-c2cccc(-c3nc4ccc(F)cc4[nH]3)c2)cc1)c1ccncc1` [TCMDC-136957], the “% Inhibition” value is -5.175%.
Turning to `O=C(C=Cc1ccc(Cl)c(Cl)c1)NCCCCCN1CCC(CCNC(=O)c2ccc3c(c2)OCO3)CC1` [TCMDC-139568], the “% Inhibition” value worked out at 96.26%.
With `CCOC(=O)c1cnc2c(C(F)(F)F)cccc2c1Nc1ccc(O)cc1` [TCMDC-125649], the “% Inhibition” value is reported as -55.53%.
For the compound `Cc1cc(N[C@@H](Cc2ccccc2)C(=O)NCc2cccs2)nc(NCCc2ccc(F)cc2)n1` [TCMDC-134787], the “% Inhibition” value is given as 66.5%.
With `CC(C)(C)c1ccc(CN2CCC(NC(=O)c3ccc(-c4cccc(F)c4)s3)CC2)cc1` [TCMDC-134350], the “% Inhibition” value was -0.6628%.
The value for `O=C(Nc1ccc(OC2CCN(Cc3ccc(F)cc3)C2)c(Cl)c1)c1ccoc1` (stereo not shown) [TCMDC-133755] was 23.17%.
In the case of `CC(CNC1CCN(CCn2c(=O)ccc3ccc(F)cc32)CC1)c1ccccc1` (stereo not shown) [TCMDC-135136], the “% Inhibition” value was 3.185%.
For the compound `O=C1NC(=S)N/C1=C/C=C/c1ccc([N+](=O)[O-])o1` [TCMDC-125757], the “% Inhibition” value was 95.66%.
Turning to `Cc1cc2ncn(-c3nccc(NCc4cccnc4)n3)c2cc1C` [TCMDC-135879], the “% Inhibition” value amounted to 55.3%.
On to `CCCc1cc([C@@H](O)[C@@H]2C[C@@H]3CCN2C[C@@H]3CC)c2ccccc2n1` [TCMDC-131428], for which the “% Inhibition” value is recorded as -9.828%.
With `CC(CCc1ccccc1)NCC(O)c1ccc2c3c(cccc13)C(=O)N2C` (stereo not drawn) [TCMDC-131252], the “% Inhibition” value came out at 17.04%.
For the compound `OCCN1CCN(C2Cc3ccc(F)cc3Sc3ccc(Cl)cc32)CC1` (stereo not drawn) [TCMDC-123467], the “% Inhibition” value was found to be 11.59%.
